# Reference: PubChem BioAssay (EPA / NIEHS)
# “And” between values parts separate entries of the source, which are not always exact repeats. Equal entries are not always repeated. Results filed as inconclusive are left out. More than one record can exist for a structure, and the calls need not agree. The source made the active and inactive calls. Rule for the calls: active = hit-call score of the fitted dose curve at least 0.9, where 1 is the maximum; inconclusive = response in the unintended direction; inactive = score below 0.9.
# Target: Cellular tumor antigen p53 (Homo sapiens) (UniProt P04637)
# Experiment: TOX21_p53_BLA_p3_ratio: Tox21 HCT-116 p53 Agonism Beta-lactamase Assay, Ratio, Phase 3 (AID 2283596)
# Source text: TOX21_p53_BLA_p3 is a cell-based, single-readout assay that uses HCT116, a human intestinal cell line, […] in a 1536-well plate.TOX21_p53_BLA_p3_ratio is an assay readout measuring reporter gene via receptor activity and designed using inducible reporter (beta lactamase induction) detected with GAL4 b-lactamase reporter gene. The signal is derived from the ratio of cleaved (ch2) to uncleaved (ch1) reporter gene substrate used as the measure of target activity.Data from the assay component TOX21_p53_BLA_p3_ratio was analyzed into 1 assay endpoint. This assay endpoint, TOX21_p53_BLA_p3_ratio, was analyzed in the positive analysis fitting direction relative to DMSO as the negative control and baseline of activity. Using a type of inducible reporter, gain-of-signal activity can be used to understand changes in the reporter gene as they relate to the gene TP53. Furthermore, this assay endpoint can be referred to as a primary readout, because this assay has produced multiple assay endpoints where this ratio serves a reporter gene function to understand target activity. To generalize the intended target to other relatable targets, this assay endpoint is annotated to the DNA binding intended target family, where the subfamily is tumor suppressor.
# Thawing Method: Place 14 mL of pre-warmed thaw medium into a 15 mL of conical tub. Remove the vial of cells to be thawed from liquid nitrogen and thaw rapidly by placing at 37C in a water bath with gentle agitation for 1-2 minutes. Decontaminate the vial by wiping with 70% ethanol before opening in a biological safety cabinet. Transfer the vial contents drop-wise into 14 mL of thaw medium in a sterile 15-mL conical tub. Centrifuge cells at 900 rpm for 4 minutes and resuspend in thaw medium. Transfer contents to the T75 tissue culture flask containing Thaw Medium and place flask in a humidified 37C/5% CO2 incubator. Switch to growth medium at first passage.Propagation Method: Aspirate medium, rinse once in DPBS, add 0.25% Trypsin/EDTA and swirl to coat the cell evenly. Add an equal volume of Growth Medium to inactivate Trypsin after 2-3 minutes incubation at 37C. Centrifuge cells at 900 rpm for 4 minutes and resuspend in growth medium. Cell should be passage or fed at least twice a week.Assay Protocol: Harvest cells from culture in growth medium and resuspend in assay medium. 2.2 Dispense 4000 cells/5 uL/well into 1536-well black/clear bottom plates using a Multidrop dispenser. After the cells were incubated at 37C for 5 hours, 23 nL of compounds dissolved in DMSO were transferred to the assay plate by a PinTool resulting in a 217-fold dilution. Incubate the plates for 16 hours at 37C, 5% CO2. Add 1 uL of 6X LiveBLAzer FRET B/G (CCF4-AM) Substrate Mixture to each well using a BioRAPTR dispenser and incubate the plates at room temperature for 2 hours. Measure fluorescence intensity at 460 and 530 nm emission and 405 nm excitation by an Envision detector. Data is expressed as the ratio of 460nm/530nm emissions. Add 4 uL of Cell-titer Glo to each well using BioRAPTR and incubate the plates at room temperature for 2 hours. Measure fluorescence intensity by a VewLux plate reader.
# Sequence of Cellular tumor antigen p53 (Homo sapiens) (P04637 whole entry, looked up): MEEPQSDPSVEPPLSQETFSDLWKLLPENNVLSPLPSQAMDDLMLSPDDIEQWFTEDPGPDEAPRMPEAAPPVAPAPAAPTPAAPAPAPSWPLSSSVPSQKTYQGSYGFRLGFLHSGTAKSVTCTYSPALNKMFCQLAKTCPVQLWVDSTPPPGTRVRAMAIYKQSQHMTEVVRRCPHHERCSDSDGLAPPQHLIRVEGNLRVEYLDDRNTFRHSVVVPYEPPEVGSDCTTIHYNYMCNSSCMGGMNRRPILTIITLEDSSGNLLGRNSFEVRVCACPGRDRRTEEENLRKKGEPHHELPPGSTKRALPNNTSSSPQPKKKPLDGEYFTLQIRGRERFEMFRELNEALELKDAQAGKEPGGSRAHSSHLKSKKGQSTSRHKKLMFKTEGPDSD
Structure (SMILES),outcome,AC50
Oc1ccc2c(c1)-c1ccccc1C2,inactive,–
COC(=O)c1ccccc1O,inactive,–
CCOC(=O)c1ccc(C2CCC(NC[C@H](O)COc3ccc(O)c(NS(C)(=O)=O)c3)CC2)cc1 (stereo not given in full),inactive,–
CN(C)c1ccc(Cc2ccc(N(C)C)cc2)cc1,inactive,–
CC1(C)C(=O)N(Br)C(=O)N1Br,inactive,–
C1=CCCC=CCCC=CCC1,inactive,–
CCOCCOCCOCCO,inactive,–
CCCN(C1CCN(C(=O)C2CCNCC2)CC1)[C@@H]1CCc2ccc(OC)cc2C1,inactive,–
CCCCCCc1ccc(O)cc1O,inactive,63.9 µM (active)
Nc1ccc(Nc2ccccc2)cc1,inactive,–
COc1cccc(-c2ccc(/C=C\CN3CCCCCC3)cc2Cl)c1,inactive,–
CCN(C(=O)c1cc(C)cc(OC[C@H](C)Nc2ccncc2)c1)C(C)C,inactive,–
COC(=O)c1c(Cl)c(Cl)c(C(=O)OC)c(Cl)c1Cl,inactive,–
COCCOc1cc2cc(C(=O)NC3CCN(C(C)C)CC3)n(CC(=O)Nc3ccc(Cl)cn3)c2cn1,inactive,–
O=P(OC(CCl)CCl)(OC(CCl)CCl)OC(CCl)CCl,inactive,–
CC(O)CN(CCN(CC(C)O)CC(C)O)CC(C)O (stereo not given),inactive,–
CC[C@H]1OC(=O)[C@H](C)[C@@H](O[C@H]2C[C@@](C)(OC)[C@@H](O)[C@H](C)O2)[C@H](C)[C@@H](O[C@@H]2O[C@H](C)C[C@H](N(C)C)[C@H]2O)[C@](C)(O)C[C@@H](C)C(=O)[C@H](C)[C@@H](O)[C@]1(C)O,inactive,–
O=c1n(CC2CO2)c(=O)n(CC2CO2)c(=O)n1CC1CO1 (stereo not given),–,26.8 µM (active) and 19.6 µM (active)
CCCCCCCCCCCCCCCO,inactive,–
CN(C)c1ccc(N=NS(=O)(=O)O)cc1,inactive,–

Structure (SMILES),outcome,AC50
CCCCCCCCCCCCc1ccccc1,inactive,–
Nc1nc2ncc(CNc3ccc(C(=O)N[C@@H](CCC(=O)O)C(=O)O)cc3)nc2c(=O)[nH]1,inactive,–
CCCCCCCCO,inactive,–
C1N2CN3CN1CN(C2)C3,inactive,–
Cc1ccc(N)cc1O,inactive,–
CC(C)=CCC/C(C)=C/CO,inactive,–
Cc1ccc(C)c(O)c1,inactive,–
COc1ccc(/C=C/S(=O)(=O)NC(=O)c2ccc(C)cc2Cl)cc1,–,29 µM (active)
Cc1ccc(O)cc1,inactive,–
Fc1ccccc1[C@@H](F)COC1CCC(Nc2ncnc3[nH]ncc23)CC1 (stereo not given in full),inactive,–
COc1ccc2sc(C(=O)Nc3nnn[nH]3)c(OC(C)C)c2c1,inactive,–
O=C1CCCCCN1,inactive,–
O=C(NS(=O)(=O)/C=C/c1ccccc1)c1ccc(F)cc1Cl,–,24.9 µM (active)
CCNc1ccccc1,inactive,–
CC/C(=C\C(=N/O)C(N)=O)C(C)[N+](=O)[O-] (stereo not given),inactive,–
Cc1c(-c2cccnc2)c2ccccc2n1CCCCC(=O)O,inactive,–
CC1=CC(=O)CC(C)(C)C1,inactive,–
O=c1[nH]c2ccc(S(=O)CCN3CCC(Cc4ccc(F)cc4)CC3)cc2o1 (stereo not given),inactive,–
O=C(O)c1cccc(N(Cc2cccnc2)c2ccc(OC(F)F)c(OC(F)F)c2)c1,inactive,–
